# The campaign covered roughly 65,000 compounds. About 320 (0.49%) were called active.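 Rule for the calls: active = the 320 compounds with the highest percent inhibition in the single-dose primary screen, excluding strongly autofluorescent ones (cut at about 32% in these data); inactive = the rest, inconclusive results apart.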 The sample as a whole holds a higher share of actives than the screen did.
# System: diphosphomevalonate decarboxylase (Streptococcus pneumoniae D39)
# Experiment: S. pneumoniae DPM-DC inhibitors, primary screen, biochemical, PK/LDH-coupled NADH fluorescence (AID 556);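 for inhibition: kinetic rate of NADH fluorescence loss reporting ADP formed by the decarboxylase; 0% = full reaction rate with carrier and 100% = no-substrate background rate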
# Conditions: purified DPM-DC, at 10 µM
# [1] = stronger effect = higher value unless noted
# [2] = measured here: pilot screen trials, stronger effect = higher value
structure (smiles),measurement,setting,value
Cc1ccc(OS(=O)Nc2cccc3nccnc23)cc1 (stereo not drawn),inhibition,[1],inactive
CCCCSc1nnc(-c2ccc(NC(=O)CC)cc2)n1C,inhibition,[1],6% (inactive)
CC1CCc2sc3nc(N4CCN(CCO)CC4)n4ncnc4c3c2C1 (stereo not drawn),inhibition,[1],inactive
N#Cc1c2c(c(N3CCN(CCO)CC3)n3c1nc1ccccc13)CCCC2,inhibition,[1],inactive
CCC(=O)N(Cc1cc2cc(OC)ccc2[nH]c1=O)c1ccccc1C,inhibition,[1],16% (inactive)
O=C(Cn1c(=O)n(Cc2ccco2)c(=O)c2ccccc21)NCC1CCCO1 (stereo not drawn),inhibition,[1],inactive
O=C(CSc1nc2ccccc2o1)N1CCN(c2ccc(Cl)cc2)CC1,inhibition,[1],"0.5% [measured here: pilot screen trials, stronger effect = higher value]"
same,outcome,[1],inactive
CC(CNC(=O)c1ccc(Br)o1)NC(=O)c1ccc(Br)o1 (stereo not drawn),inhibition,[1],2% (inactive)
CCc1nnc(NC(=O)c2cccs2)s1,inhibition,[1],5% (inactive)
CCCn1c(SCC(=O)Nc2cccc(C(=O)OCC)c2)nnc1-c1ccoc1C,inhibition,[1],2% (inactive)
CCC1=[N+]([O-])C(C)(/C(C)=N\O)N(O)C1(C)C (stereo not drawn),inhibition,[1],inactive
c1coc(-c2nc3nc4ccccc4n3nc2-c2ccco2)c1,inhibition,[1],4% (inactive)
CN(c1nc2ccccc2n2c(-c3ccco3)nnc12)S(=O)(=O)c1ccccc1,inhibition,[1],48% (active)
CC(=O)Nc1ccc(S(=O)(=O)N2CCCC2C(=O)O)cc1 (stereo not drawn),inhibition,[1],inactive
CCOc1cccc(-n2nnnc2-c2ccc(OC)cc2)c1,inhibition,[1],"4.5% [measured here: pilot screen trials, stronger effect = higher value]"
same,outcome,[1],inactive
O=C(Cc1cccs1)N1CCCC(c2nc(-c3ccc(S(=O)(=O)N4CCCC4)cc3)no2)C1 (stereo not drawn),inhibition,[1],inactive
CCOC(=O)c1ccc(N2C(=O)CC(N3CCC(C(=O)OCC)CC3)C2=O)cc1 (stereo not drawn),inhibition,[1],inactive
O=C(NC12CC3CC(CC(C3)C1)C2)N1CCCC(CO)C1 (stereo not drawn),inhibition,[1],inactive
CC(=O)Oc1cc2c(C(=O)NCCN3CCOCC3)c(C)oc2c2ccccc12,inhibition,[1],inactive
CN(C)c1ccc(NC(=O)c2ccncc2)c2ccccc12,inhibition,[1],"0% [measured here: pilot screen trials, stronger effect = higher value]"
same,outcome,[1],inactive
Cn1c(=O)[nH]c(=O)c2c1nc(CN1CCN(c3ccccc3F)CC1)n2CCc1ccccc1,inhibition,[1],inactive
Cc1cc(C)n(C(=O)c2ccc(C)c(S(=O)(=O)N3CCOCC3)c2)n1,inhibition,[1],inactive
COc1ccc(-c2c3c(=O)n(C)c(=O)n(C)c3cn2NC(C)=O)cc1,inhibition,[1],20% (inactive)
Cc1cccc(C2c3c(n(C)c(=O)n(C)c3=O)N=C3c4ccccc4C(=O)C32)c1 (stereo not drawn),inhibition,stronger effect = higher value,4% (inactive)
same,inhibition,[2],1%
COc1ccc(C2C3=C(OC(C)=O)c4ccccc4C3=Nc3c2c(=O)n(C)c(=O)n3C)cc1 (stereo not drawn),inhibition,stronger effect = higher value,70% (active)
same,inhibition,[2],3.5%
O=C(O)c1cc(S(=O)(=O)N2CCCCCC2)c(Cl)cc1Cl,inhibition,[1],inactive
COc1ccccc1N1CCN(C(=O)c2ccc(S(=O)(=O)N3CCCCC3)cc2)CC1,inhibition,[1],inactive
COC(=O)c1cccc(NC(=O)CN2CCC(NC(=O)c3cc(OC)c(OC)c(OC)c3)CC2)c1,inhibition,[1],inactive
O=C(Nc1cccc2cccnc12)c1cccc(N2C(=O)CCC2=O)c1,inhibition,[1],3% (inactive)
C=C(C)CSc1nc(N)c2c3c(sc2n1)CCC3,inhibition,[1],6% (inactive)
COc1cc(Cl)c(C)cc1NC(=O)CSc1nnc(-c2cccnc2)n1Cc1ccco1,inhibition,[1],inactive
O=C(Nc1ccccc1F)c1cc(S(=O)(=O)N2CCCCC2)cs1,inhibition,[1],inactive
COc1ccc(-c2c(C)nn3c(N4CCC(C(=O)N5CCCCC5)CC4)cc(C)nc23)cc1OC,inhibition,[1],inactive
CCCS(=O)(=O)Nc1c(C(=O)O)[nH]c2ccccc12,inhibition,[1],"8% [measured here: pilot screen trials, stronger effect = higher value]"
same,outcome,[1],inactive
Cc1ccc(C)c(N2CCN(C(=O)CCCCn3c(=O)[nH]c4ccccc4c3=O)CC2)c1,inhibition,[1],inactive
COc1ccc(C(C)=O)cc1COC(=O)Cn1cnc2ccccc2c1=O,inhibition,[1],inactive
O=S(=O)(c1ccc(F)cc1)N1CCN(Cc2ccccc2C(F)(F)F)CC1,inhibition,[1],inactive
CCOc1c(N2CCCCC2)c(=O)c1=O,inhibition,[1],inactive
O=C(CSCc1cccs1)N1CCCC1,inhibition,[1],"0% [measured here: pilot screen trials, stronger effect = higher value]"
same,outcome,[1],inactive
Cc1c2cn[nH]c(=O)c2c(C)n1Cc1ccc(F)cc1,inhibition,[1],inactive
CCS(=O)(=O)n1nc(-c2ccccc2)nc1SCc1ccccc1,inhibition,[1],inactive
CC1=C(C(=O)Nc2ccccc2)C(c2cccs2)C(C#N)=C(SCC#N)N1 (stereo not drawn),inhibition,stronger effect = higher value,1% (inactive)
same,inhibition,[2],3%
CC1CCCN(Cc2nc3c(c(=O)n(C)c(=O)n3C)n2CC(=O)c2ccccc2)C1 (stereo not drawn),inhibition,[1],inactive
Cc1cc(Nc2cccc(F)c2)n2ncnc2n1,inhibition,[1],inactive
Cc1cc(C)c(C#N)c(SCc2[nH]nc3c2C(c2ccccc2)C(C#N)=C(N)O3)n1 (stereo not drawn),inhibition,[1],"0% [measured here: pilot screen trials, stronger effect = higher value]"
same,outcome,[1],inactive
CC(C[N+](C)(C)C)OC(N)=O (stereo not drawn),inhibition,stronger effect = higher value,1% (inactive)
same,inhibition,[2],0%
CCOC(=O)CSC1=C(C#N)C(c2ccco2)C(C(=O)OCc2ccccc2)=C(C)N1 (stereo not drawn),inhibition,[1],11% (inactive)
NC(=O)c1ccccc1NC(=O)c1ccccc1F,inhibition,[1],inactive
Cc1nc2ncnn2c(C)c1CCC(=O)N1CCN(C(=O)c2ccco2)CC1,inhibition,[1],inactive
O=C(c1ccccc1)c1ccc(OC(=O)N2CCCC2)cc1,inhibition,[1],inactive
COC(=O)c1ccccc1NC(=O)Cn1nc(C(F)(F)F)c2c1CCC2,inhibition,[1],inactive
CCN=C1SC(CC(=O)Nc2ccc(C)cc2)C(=O)N1CC (stereo not drawn),inhibition,[1],inactive
Cc1ccccc1Nc1nnc(C)c(=O)[nH]1,inhibition,[1],2% (inactive)
CCSc1nc2c(c(=O)[nH]1)C(c1cccnc1)C(C(=O)OC(C)C)=C(C)N2 (stereo not drawn),inhibition,[1],"0% [measured here: pilot screen trials, stronger effect = higher value]"
same,outcome,[1],inactive
COc1ccc(NC(=O)CCNC(=O)Cn2ccc3ccccc3c2=O)c(OC)c1,inhibition,[1],"1.5% [measured here: pilot screen trials, stronger effect = higher value]"
same,outcome,[1],inactive
CCOC(=O)CSc1nnc(NC(=O)c2cccc(S(=O)(=O)N3CCCC3)c2)s1,inhibition,[1],inactive
